The structures appear in SMILES notation. The source made the active and inactive calls. Unless noted, how the calls were made is not given here.

The text below walks through data of PubChem BioAssay.

Assay [1] can be described thus: resazurin metabolic signal in HepG2 cells – cell-based, resazurin fluorescence, 24 h, PK04 Diversity Set, profiling panel (AID 1172). Further: test concentration not given here. The following applies: HepG2 viability, higher = more signal.
Assay [2] is described as follows: budding yeast growth changes without added modifier – OD600, strain BY4716, 24 h, basal condition, primary screen (AID 1173). The following applies: S. cerevisiae BY4716 growth, OD600, 24 h; higher = more signal, called active from +8 up or from −8 down.
Assay [3] in a line: viability profiling in MM1S myeloma cells – cell-based, resazurin fluorescence, basal, 24 h, PK04 Diversity Set, profiling panel (AID 1174). Further: test concentration not given here. The following applies: higher = more signal, called active from +8 up or from −8 down.
The target of assay [4] is Dihydroorotate dehydrogenase (quinone), mitochondrial (Plasmodium falciparum (isolate 3D7)) (UniProt Q08210). In words: inhibition of P. falciparum DHODH – biochemical, C-terminal His tag, absorbance 600 nm, primary screen (AID 1175).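 Further: recombinant parasite enzyme with a five histidine tag at its C terminus; test concentration not given here.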 The following applies: PfDHODH enzyme, DCIP absorbance 600 nm; higher = more signal, called active from +8 up or from −8 down.
Assay [5] is described as follows: inhibition of PAO1 biofilm formation – strain PAO1, LB-PBS medium, absorbance 600 nm, primary screen (AID 1176). Further: test concentration not given here. As to conditions: P. aeruginosa PAO1 growth/biofilm, A600, 12 h; higher = more signal.
A short description of assay [6]: growth modulation of vineyard yeast isolate – strain RM11-1a, OD600, basal, 24 h, primary screen (AID 1177).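 Further: cultures grown under basal conditions with no added stressor; test concentration not given here.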 The following applies: S. cerevisiae RM11-1a growth, OD600, 24 h; higher = more signal, called active from +8 up or from −8 down.
Assay [7] in a line: growth of efflux-deficient E. coli DRC39 – strain DRC39, OD650, 24 h, E. coli filamentation inducers, primary screen (AID 1178).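 Further: growth measured as culture turbidity by optical density at 650 nm; test concentration not given here.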 The following applies: E. coli DRC39 acrAB, higher = more signal, called active from +8 up or from −8 down.
Assay [8] in a line: growth of efflux-deficient E. coli DRC39 – strain DRC39, OD650, 48 h, E. coli filamentation inducers, primary screen (AID 1179).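 Further: screen aims at cell division blockers that make cells filament.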 As to conditions: E. coli DRC39 delta-acrAB growth, higher = more signal, called active from +8 up or from −8 down.
Assay [9] in a line: viability profiling in RPMI8226 myeloma cells – cell-based, resazurin fluorescence, basal, 24 h, PK04 Diversity Set, profiling panel (AID 1180).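 Further: RPMI8826 multiple myeloma cell line at 5000 cells per well; test concentration not given here.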 The following applies: higher = more signal. Background: Resazurin is reduced to fluorescent resorufin, in cell work by metabolically active cells.
The target in assay [10] is E3 ubiquitin-protein ligase XIAP (Homo sapiens) (UniProt P98170). Kind of assay: small molecules binding XIAP protein – biophysical, small-molecule microarray, fluorescence 635 nm, primary screen (AID 1181).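 Further: score merges 667 nm emission and signal to noise over triplicate slides.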 The following applies: higher = more signal.
E3 ubiquitin-protein ligase XIAP (Homo sapiens), sequence (P98170 whole entry, looked up): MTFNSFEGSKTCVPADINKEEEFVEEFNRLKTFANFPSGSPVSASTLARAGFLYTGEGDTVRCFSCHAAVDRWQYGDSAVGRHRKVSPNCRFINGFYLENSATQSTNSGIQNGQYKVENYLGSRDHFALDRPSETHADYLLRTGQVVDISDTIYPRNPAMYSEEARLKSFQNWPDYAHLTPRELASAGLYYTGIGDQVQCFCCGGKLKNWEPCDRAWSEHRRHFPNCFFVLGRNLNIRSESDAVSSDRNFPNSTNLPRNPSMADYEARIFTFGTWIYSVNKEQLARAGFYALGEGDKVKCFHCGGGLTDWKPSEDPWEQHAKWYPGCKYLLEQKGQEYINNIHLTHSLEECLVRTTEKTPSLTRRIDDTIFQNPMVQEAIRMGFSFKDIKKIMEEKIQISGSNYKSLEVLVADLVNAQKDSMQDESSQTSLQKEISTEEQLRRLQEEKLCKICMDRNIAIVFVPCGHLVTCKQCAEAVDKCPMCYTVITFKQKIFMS

Dihydroorotate dehydrogenase (quinone), mitochondrial (Plasmodium falciparum (isolate 3D7)), sequence (Q08210 whole entry, looked up): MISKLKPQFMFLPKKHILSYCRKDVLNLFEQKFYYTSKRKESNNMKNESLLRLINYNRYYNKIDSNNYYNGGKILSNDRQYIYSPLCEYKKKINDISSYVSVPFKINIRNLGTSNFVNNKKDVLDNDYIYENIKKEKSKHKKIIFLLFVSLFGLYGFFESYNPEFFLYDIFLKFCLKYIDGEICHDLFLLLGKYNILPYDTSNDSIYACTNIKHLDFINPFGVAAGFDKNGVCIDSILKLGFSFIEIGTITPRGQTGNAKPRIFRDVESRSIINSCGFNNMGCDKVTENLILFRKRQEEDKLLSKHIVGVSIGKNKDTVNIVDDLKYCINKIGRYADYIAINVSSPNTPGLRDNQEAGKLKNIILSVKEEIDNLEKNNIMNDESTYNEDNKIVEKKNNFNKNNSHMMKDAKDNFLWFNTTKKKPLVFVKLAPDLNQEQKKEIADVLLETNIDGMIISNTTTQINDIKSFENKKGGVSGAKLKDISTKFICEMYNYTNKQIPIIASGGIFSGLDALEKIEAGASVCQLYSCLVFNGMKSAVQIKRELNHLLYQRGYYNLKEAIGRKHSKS

For `COc1ccc(O[C@H]2C=C[C@@H](c3ccccc3)O[C@@H]2COC(=O)CCC(C)=NO[C@@H]2O[C@H](COC(C)=O)[C@@H](OC(C)=O)[C@H](OC(C)=O)[C@H]2OC(C)=O)cc1`, the z-score in [1] is 0.0729; in assay [2], 1.64 (inactive); in assay [3] it was -0.169 (inactive); in assay [5] it was -0.585 (inactive); in assay [6], 1.37 (inactive); in [7], 0.486 (inactive). Besides, the z-score in assay [8] was 0.167 (inactive); in [9], 0.111. Also, the composite z-score in [4] is 0.671 (inactive); in assay [10], 0.461.
For the compound `CCN1C(=O)[C@H]2[C@H]3[C@H](O)[C@H](O)CC(=NOC[C@H]4O[C@H](c5ccccc5)C=C[C@@H]4Oc4ccc(OC)cc4)[C@@H]3CC[C@H]2C1=O`, the z-score in assay [1] was -0.985; in [2] it was -0.933 (inactive); in assay [3] it was -0.641 (inactive); in assay [5], 0.241 (inactive); in assay [6], 0.635 (inactive); in assay [7], 0.602 (inactive). The z-score in assay [8] is 0.923 (inactive); in [9] it was -1.04. Also, the results for the composite z-score in [4] and in [10] were -0.953 (inactive) and 0.0617, respectively.
With `C=CC[C@@H]1C=C[C@H](ON=C(C)CCC(=O)OC[C@H]2O[C@H](C#Cc3ccccc3)C=C[C@@H]2Oc2ccc(C)cc2)[C@@H](CO)O1`, the z-score in assay [1] was -0.0055; in [2], 1.09 (inactive); in assay [3] it was 0.212 (inactive); in assay [5], -0.242 (inactive); in [6], 1.23 (inactive); in [7], 0.911 (inactive). For the same compound, the z-score in assay [8] is -1.55 (inactive); in assay [9] it was -0.177. Besides, the composite z-score in assay [4] was 0.103 (inactive); in [10], 0.132.
For the compound `O=C1CCCC=C1C(CCc1ccccc1)OC(=O)c1ccc(Br)cc1` (stereo not given), the z-score is -0.0575 in assay [1]; -0.744 (inactive) in assay [2]; -0.688 (inactive) in assay [3]; 1.18 (inactive) in assay [5]; -0.0079 (inactive) in [6]; -0.147 (inactive) in [7]. Further, the z-score is -0.247 (inactive) in assay [8] and 0.504 in assay [9]. Besides, the composite z-score in assay [4] was -1.19 (inactive); in assay [10], 0.289.
Consider `COC(=O)CC=C[C@@H](C)[C@@H]1C=C[C@H](O)[C@@H](CO)O1`, for which the z-score in [1] is -0.118; in assay [2] it was 0.626 (inactive); in assay [3], -3.24 (inactive); in assay [5], 0.274 (inactive); in assay [6] it was 0.86 (inactive); in [7], 0.439 (inactive). In addition, the figures for the z-score in assay [8] and in assay [9] were 0.483 (inactive) and -1.28, respectively. In addition, the composite z-score was 0.35 (inactive) in assay [4] and 0.0727 in [10].
As for `CCC(=O)[C@@]1(O)C(=O)N2C(=C3C(=O)OCC[C@@H]31)N(Cc1ccccc1)C(C)=C(C(=O)OC)[C@H]2c1ccccc1`, the z-score was -0.207 in assay [1]; -0.235 (inactive) in [2]; 0.327 (inactive) in assay [3]; 0.936 (inactive) in assay [5]; 0.273 (inactive) in assay [6]; 0.533 (inactive) in assay [7]. Also, the z-score in assay [8] was -0.247 (inactive); in assay [9], -0.557. The composite z-score was -1.41 (inactive) in assay [4] and -0.175 in assay [10].
For the compound `COC(=O)[C@@H]1CC[C@H](C)[C@@H](c2ccc(C)cc2)N1C(=O)c1ccc(C=NO[C@H](C)c2cn([C@H](CO)Cc3ccccc3)nn2)cc1`, the z-score in [1] was -1.32; in assay [2], 0.0789 (inactive); in [3], 0.534 (inactive); in assay [5], -0.598 (inactive); in assay [6], 0.59 (inactive); in assay [7] it was -1.28 (inactive). The z-score in [8] is -1.03 (inactive); in assay [9] it was 0.641. The figures for the composite z-score in [4] and in assay [10] were 0.271 (inactive) and -0.102, respectively.
With `COC(=O)CC=C[C@@H](C)[C@@H](C=NO[C@H](C)c1cn([C@H](CO)Cc2ccccc2)nn1)NS(=O)(=O)c1ccc(C)cc1`, the z-score is -0.891 in assay [1]; -1.17 (inactive) in assay [2]; -0.81 (inactive) in assay [3]; 0.0282 (inactive) in assay [5]; -0.476 (inactive) in [6]; 0.0146 (inactive) in [7]. Moreover, the z-score in [8] is -0.0853 (inactive); in assay [9] it was 0.108. Also, the composite z-score in assay [4] was 0.0463 (inactive); in [10], -0.206.
With `CC(C)(C)N1C(=O)[C@H]2[C@H]3[C@H](O)[C@H](O)CC(=NOCc4ccccc4)[C@H]3CC[C@H]2C1=O`, the z-score was -0.211 in [1]; -0.565 (inactive) in assay [2]; 0.0488 (inactive) in assay [3]; -0.237 (inactive) in assay [5]; -0.786 (inactive) in assay [6]; 0.184 (inactive) in [7]. Moreover, the z-score in assay [8] is 0.332 (inactive); in assay [9] it was 0.237. The values for the composite z-score in assay [4] and in [10] were -0.192 (inactive) and -0.102, respectively.
With `C#CCCCON=C1C[C@@H](O)[C@@H](O)[C@@H]2[C@@H]3C(=O)N(CCC(=O)OCC)C(=O)[C@@H]3CC[C@H]12`, the z-score was -1.1 in [1]; -4.65 (inactive) in [2]; -0.307 (inactive) in assay [3]; -0.191 (inactive) in [5]; -1.71 (inactive) in assay [6]; 0.0851 (inactive) in [7]. The z-score was 0.1 (inactive) in assay [8] and -0.192 in assay [9]. The composite z-score in assay [4] is -0.937 (inactive); in [10], -0.232.
On to `Cc1ccc(S(=O)(=O)N[C@H]2COC(=O)CC=C[C@H](C)[C@@H](NS(=O)(=O)c3ccc(C)cc3)COC(=O)CC=C[C@@H]2C)cc1`, for which the z-score in assay [1] was -0.0933; in [2] it was 1.32 (inactive); in assay [3], 0.418 (inactive); in assay [5] it was -0.585 (inactive); in assay [6], 1.34 (inactive); in assay [7], 0.455 (inactive). The z-score was 0.614 (inactive) in assay [8] and 0.0846 in [9]. The composite z-score in [4] is -0.069 (inactive); in assay [10], -0.146.
As for `COC(=O)[C@@H]1CC[C@H](C)[C@@H](c2ccc(C)cc2)N1C(=O)c1ccc(C=NO[C@H](C)c2cn([C@@H]3COC[C@H]3O)nn2)cc1`, the z-score in assay [1] is -0.324; in assay [2] it was -0.225 (inactive); in assay [3], -0.943 (inactive); in assay [5], 0.289 (inactive); in [6], 1.17 (inactive); in assay [7], 0.879 (inactive). Besides, the z-score is 0.246 (inactive) in assay [8] and -0.798 in [9]. For the same compound, the composite z-score in [4] is 0.0465 (inactive); in assay [10], 0.199.
As to `COC(=O)C1=C(C)N(Cc2ccccc2)[C@]23O[C@](C(=O)OC)(C(=O)N2[C@@H]1c1ccccc1)C(C(=O)OC)=C3C(=O)OC`, the z-score was -0.0934 in assay [1]; -1.32 (inactive) in assay [2]; 1.08 (inactive) in assay [3]; -0.965 (inactive) in assay [5]; -0.511 (inactive) in [6]; -0.907 (inactive) in [7]. Also, the z-score in assay [8] was -1.26 (inactive); in assay [9], 0.345. Besides, the results for the composite z-score in assay [4] and in [10] were -2.7 (inactive) and -0.254, respectively.
